Results: PubChem BioAssay AID1347413 (National Center for Advancing Translational Sciences (NCATS), 2020)
Calls of active or inactive are those of the source. The call rests on the fitted dose curve; in most records, active means well fitted curve in the direction sought with a large enough effect; inactive means no such curve, though single readings can be large or run the other way.

Test: qHTS to identify inhibitors of the type 1 interferon - major histocompatibility complex class I in skeletal muscle: tertiary screen by RT-qPCR, retest select compounds
Settings: C25cl48 myoblasts, IFN-beta, HLA-B RT-qPCR, 24 h
From the text: Assay Submitter (PI): Travis B. Kinder Ph.D. & James Inglese Ph.D. Assay Development and Screening Technology Laboratory (ADST) National Center for Advancing Translational Sciences (NCATS), Rockville, MD National Institute of Health (NIH), Bethesda, Maryland Idiopathic inflammatory myopathies, collectively referred to as myositis, are a group of rare autoimmune diseases characterized by skeletal muscle inflammation, weakness, and usually accompanied by systemic pathologies of the skin, lungs, or vasculature. Current immunosuppressive therapies and glucocorticoids are often not curative and are accompanied by harsh side effects, especially in children with juvenile myositis. We initiated a drug repurposing and development program to identify more targeted, less toxic therapeutics to treat myositis. Although its cause is not known, muscle from a subset of patients have an abundance of the inflammatory type 1 interferon (IFN) and a down-stream product major histocompatibility complex class I (MHC class I), which are both thought to contribute to damage and weakness. We conducted quantitative high throughput screening (qHTS) on 6,576 compounds (4,679 unique) through a series of cell-based assays to identify those that inhibit the IFN-stimulated expression of MHC class I in muscle precursor cells (myoblasts). […]

## CC(C)[C@]12O[C@H]1[C@@H]1O[C@@]13[C@@]1(C)CCC4=C(COC4=O)[C@@H]1C[C@@H]1O[C@@]13C2=O
  Potency: 654 nM (active)
